Screens (PubChem)
Epigenetic derep = epigenetic control regulation, reporter derepression; actives 0.2% (n = 280,000); murine LDR cells, GFP reporter derepression, 30 h; Potency, µM (doses to about 53.9 µM), for the others: top-dose GFP activation, usual class: activators; also: potency is read from the fitted curve at half-maximal effect; % of control where 0% means no effect; nearly all actives have a fitted effect of over 60% in size
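Reporter derepression read as number of fluorescent GFP-positive objects, 20-120 um in size, counted by laser-scanning cytometer. Mouse LDR line with an epigenetically silenced CMV-GFP locus; compound incubation 30 h, 37 C.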
MBNL1-CUG inh = inhibitors of human MBNL1 binding to CUG repeat RNA; Q9NR56; actives 0.036% (n = 280,000); AID 2675; Potency, µM (doses to about 57.5 µM), for the others: top-dose activity change, negative = inhibition, usual class: inhibitors; TR-FRET MBNL1-His/biotin-(CUG)12 binding, 665/545 ratio; active = well fitted inhibition curve with a large enough effect in the signal ratio, with a control signal flat, not every such curve was filed as active; inconclusive = small, poorly fitted or top-dose-only effect, or effect the other way, or a change in a side signal; inactive = no such curve, though single readings can be large or run the other way; the % refers to the signal ratio; also: potency is read from the fitted curve at half-maximal effect; % is scaled to controls: 0 for no effect and ±100 for the full control effect
Target sequence (Q9NR56 whole entry, looked up): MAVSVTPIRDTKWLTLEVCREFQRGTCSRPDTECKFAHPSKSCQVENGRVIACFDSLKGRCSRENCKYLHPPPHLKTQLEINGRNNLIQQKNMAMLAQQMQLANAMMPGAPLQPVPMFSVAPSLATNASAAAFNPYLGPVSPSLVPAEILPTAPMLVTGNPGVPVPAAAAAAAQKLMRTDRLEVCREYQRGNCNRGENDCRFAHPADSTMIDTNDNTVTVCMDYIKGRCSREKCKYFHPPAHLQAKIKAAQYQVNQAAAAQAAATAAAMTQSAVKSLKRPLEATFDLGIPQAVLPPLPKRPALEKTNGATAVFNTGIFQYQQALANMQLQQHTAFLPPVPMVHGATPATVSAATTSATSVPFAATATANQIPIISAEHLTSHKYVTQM
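His-tagged MBNL1 binding to biotinylated (CUG)12 RNA was measured by TR-FRET using terbium anti-His antibody (0.055 ng/ul final) and streptavidin-XL665 (5 nM final). Compounds were titrated 92 nM to 58 uM; 60 min at room temperature.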
MmCpn inh = blocks the Methanococcus maripaludis chaperonin Mm-Cpn; purified Mm-Cpn ATPase, ADP Transcreener TR-FRET; Potency, µM (highest dose often 76.9 µM), inactives show top-dose activity, negative = inhibition, actives largely listed as inhibitors; actives 0.031% (n = 330,000); AID 504842; also: potency is read from the fitted curve at half-maximal effect; % is scaled to controls: 0 for no effect and ±100 for the full control effect; nearly all actives have a fitted effect of over 80% in size
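Compound-treated chaperonin, 25 nM final, turns over 10 uM ATP at 37°C for 30 min following a 10 min preincubation; ADP generated competes with ADP-d2 for Eu-cryptate antibody, lowering FRET.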
Akt phos inh = Akt phosphorylation inhibition | Neuro2A IGF-stimulated pAkt S473 HTRF, 20 min; stronger effect = lower value | activity change, % for hits at 50 µM | actives 0.32% (n = 360,000) | AID 651550; in the data active = activity change below about -80%; inconclusive = mostly about -51% to -80%; also: % is scaled to controls: 0 for no effect and ±100 for the full control effect
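Single-point screen (50 µM final compound) in Neuro2A cells stimulated 20 min with 6 nM IGF at 37 deg C. After lysis, Ser473-phosphorylated Akt read by HTRF (ex 330 nm, em 615/665 nm) as the 665/615 ratio.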
uPA generation = blocks generation of uPA at the cell surface. cell surface uPA generation assay, qHTS. Potency, µM (doses to about 38.3 µM), for the others: top-dose activity change, negative = inhibition, actives largely listed as inhibitors. actives 0.31% (n = 330,000). AID 540303; active = well fitted inhibition curve with a large enough effect; inconclusive = small, poorly fitted or top-dose-only effect; inactive = no such curve, though single readings can be large or run the other way; tested in mouse RAW 264.7 cells; also: potency is read from the fitted curve at half-maximal effect; % is scaled to controls: 0 for no effect and ±100 for the full control effect; nearly all actives have a fitted effect of over 55% in size
CCT modulator = changes cytosolic chaperonin activity | purified chaperonin ATPase assay, HTRF ADP detection, 30 min | activity change, % (test concentration not listed), hits read low | actives 0.3% (n = 360,000) | AID 651819; in the data active = activity change below about -30%; also: % is scaled to controls: 0 for no effect and ±100 for the full control effect
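ATPase activity: ADP formed was measured by HTRF Transcreener (665/615 nm ratio) after 30 min at 37 deg C with 10 uM ATP. Compounds screened at one 76 uM concentration against 40 or 20 nM TRiC in Tris pH 7.4/KCl/MgCl2/DTT buffer.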
An asterisk follows results filed as active; i = inactive; ? = inconclusive; · = no result shown; [ ] = another dose, or the depositor's remark. Hits are enriched below; roughly 0.97% of the tested compounds scored in any of these assays. Unless noted, calls follow the shape of the dose curve; as a rule, active = well fitted curve in the direction sought with a large enough effect; inconclusive = small, poorly fitted or top-dose-only effect, or another doubt; inactive = no such curve, though single readings can be large; an effect the other way counts as inactive or inconclusive.

SMILES	Epigenetic derep	MBNL1-CUG inh	MmCpn inh	Akt phos inh	uPA generation	CCT modulator
Cn1c(SCc2ccccc2)nc(C(F)(F)F)cc1=O	-0.1%	2.6%	0.4%	i	1.8%	-2.0
CCCCNc1c(-c2ccc(OC)c(Sc3ccc(OC)cc3)c2)nc2ccccn12	·	·	-2.6%	i	?	-3.7
CC(C)(C)c1ccc(S(=O)(=O)NC(=O)C2(C)CCN2C(=O)Cc2ccc(-c3ccccc3)cc2)cc1 (stereo not given)	·	·	·	i	·	1.8
CN(C)c1ncnc2c1ncn2C1OC(CO)C(O)C1O (stereo not given)	5.2%	-4.9%	-0.4%	i	-13.3%	-1.7
Cc1csc(C(=O)O)c1NC(=O)c1c(Cl)cccc1Cl	·	6.4%	-0.5%	i	-17.3%	-87.3*
Cc1ccc2c(c1)Oc1ccc(NC(=O)CCCl)cc1C(=O)N2	0.5%	-3.5%	-11.3%	i	8.91µM*	-0.9
CC1(C)Cc2nc3sc4c(SCC(=O)O)ncnc4c3cc2CO1	0.2%	-3.5%	-0.2%	i	2.24µM*	-1.0
O=[n+]1c2c(n([O-])c3ccccc31)CCCC2	-2.5%	?	0.9%	i	·	1.4
CCC(=O)N1CCC1(C)C(=O)Nc1ccc(OC)c(OC)c1 (stereo not given)	·	·	·	i	·	0.6
COc1cc(C(=O)Nc2ccc(-c3nnc(-c4ccco4)o3)cc2)cc(OC)c1OC	13.1%	16.7%	-1.0%	-101.9%*	-3.0%	0.1
COc1ccc(C(=O)Nc2ccc3ccccc3n2)c(OC)c1OC	·	2.5%	-7.3%	i	2.82µM*	-2.1
O=C1N(Cc2cccnc2)C[C@@H]2C[C@@H](c3cccc(OC4CCCC4)c3)N3CCC[C@@]123	?	0.7%	-0.4%	i	-0.3%	-50.9*
CCCc1cc(C(=O)Nc2c(C)nn(Cc3ccc(Cl)c(Cl)c3)c2C)no1	-1.8%	·	·	·	·	·
COc1ccc(-c2c(-c3ccccc3OC)sc3ccccc23)cc1OC	·	19.0%	35.5µM*	i	-15.1%	1.6
CCC(C(=O)NCc1ccccc1OC)n1nc(C)n2c(cc3sccc32)c1=O (stereo not given)	2.2%	·	·	·	·	·
COC(=O)c1ccccc1C(=O)N(c1ccccc1)c1ccccc1	·	·	·	i	-3.1%	0.6
COc1ccccc1N1CCN(S(=O)(=O)CCNC(=O)Cc2ccc(F)cc2)CC1	·	·	-0.5%	i	7.08µM*	1.9
CCOc1ccc(-c2cc(C(=O)NCCCOC)c3c(-c4ccc(CC)cc4)[nH]nc3n2)cc1	13.0%	·	·	·	·	·
Cc1cc(C)nc(SCc2nnc(SCC(=O)Nc3ccc(C)c(C)c3)n2Cc2ccco2)n1	-1.0%	?	1.1%	-109.7%*	5.7%	-1.8
CCOC(=O)c1c(NC(=O)CSc2nnc(-c3ccco3)o2)sc(C)c1C	2.6%	1.7%	-3.5%	i	-7.1%	-1.9
CCCS(=O)(=O)N1CCCC(C(=O)NC(C)c2ccc3c(c2)OCCO3)C1 (stereo not given)	0.0%	-0.6%	0.8%	-114.3%*	5.8%	0.0
COc1cccc(NC(=O)Cn2c(=O)n(-c3cccc(OC)c3)c(=O)c3c4c(sc32)CCCC4)c1	3.5%	·	·	·	·	·
Cc1cccc(NC(=O)c2onc3c2CCCC3)n1	-8.4%	14.0%[11.5 µM]	0.8%	i	3.98µM*	-1.1
CCOc1ccc(NC(=O)Cn2c(C)cc3ccccc3c2=O)cc1	1.3%	·	·	·	·	·
Cc1ccc(C(=O)C2=C(O)C(=O)N(c3ncccn3)C2c2ccc(F)cc2)o1 (stereo not given)	-1.3%	53.6%	-20.1%	i	-1.7%	-4.0
SMILES	Epigenetic derep	MBNL1-CUG inh	MmCpn inh	Akt phos inh	uPA generation	CCT modulator
CCC(=O)c1ccc(OCC(=O)Nc2cc(S(=O)(=O)N3CCCCC3)ccc2N2CCN(CC)CC2)cc1	·	·	0.6%	i	-6.7%	-120.8*
COc1ccc(NC(=O)c2ccc(C)cc2)cc1	·	2.7%	0.0%	i	10µM*	-1.6
CCSC1=N/C(=C\C=C2/Oc3ccccc3N2CC)C(=O)S1	11.2µM*	?	-0.2%	i	0.4%	-18.8
CCCCn1c(N)c(N(CC(C)C)C(=O)c2cccc(S(=O)(=O)N3CCCCCC3)c2)c(=O)[nH]c1=O	·	2.5%	-9.2%	i	-1.6%	-81.3*
COc1ccc(N2CCN(C(CNC(=O)C(=O)NCCCO)c3ccco3)CC2)cc1 (stereo not given)	·	-2.1%	1.3%	·	-5.7%	-69.1*
O=C(NCc1cccs1)Nc1cccs1	5.6%	0.2%	2.0%	-114.2%*	-1.0%	0.6
CNc1cc(-c2cnn(CC(C)C)c2)ncn1	·	·	·	i	·	-0.2
CCCCNC(=O)c1cccc(S(=O)(=O)N2CC3(C)CC2CC(C)(C)C3)c1 (stereo not given)	·	·	0.2%	i	2.24µM*	1.7
COc1ccc(S(=O)(=O)N2CCc3ccccc32)cc1C(=O)Nc1ccc(C(N)=O)cc1	·	·	-0.4%	i	14.1µM*	-0.1
COCCNC(=O)c1cc(-c2ccccc2OC)on1	1.0%	-11.7%	0.6%	i	7.08µM*	-1.7
O=C(Nc1ccc(Br)cc1)C1CC(c2c(F)cccc2Cl)=NO1 (stereo not given)	·	2.2%	0.1%	i	-10.3%	1.2
Cc1ccccc1NC(=S)NC1CC2CCC(C1)N2Cc1ccco1 (stereo not given)	-2.3%	1.7%	1.1%	i	-3.5%	-2.9
Cc1ccc2nc(C)c(C(=O)NN=C3CCCCCC3)n2c1	5.1%	-4.3%	0.0%	i	4.47µM*	-3.1
Nc1nc(SCc2ccc([N+](=O)[O-])cc2)c2ncn([C@@H]3O[C@H](CO)[C@H](O)[C@H]3O)c2n1	0.0%	?	·	·	·	·
Cc1oc(-c2ccccc2F)nc1CN1CCC(C(=O)NCCC2=CCCCC2)CC1	-1.0%	0.5%	0.4%	i	-0.1%	-51.7*
CCOC(=O)c1ccc(Nc2cnc3ccccc3n2)cc1	-0.1%	-0.5%	-2.8%	i	17.5%	-5.6
Cc1cc(C)c2c(CC(=O)Nc3nnc(CC(C)C)s3)coc2c1	-1.9%	·	·	·	·	·
COc1ccccc1-c1sc2cc3c(cc2c1C#CCO)OCO3	·	·	?	i	-4.0%	-18.0
Oc1c(CN2CCc3ccccc3C2)cc(Cl)c2cccnc12	3.98µM*	36.6%	0.0%	i	?	0.2
COc1cc2c(cc1OC)CN(c1ccc(C(N)=O)cc1[N+](=O)[O-])CC2	·	?	-1.3%	i	-3.6%	-1.6
COc1ccccc1N1CCN(c2cc(=O)n(Cc3ccc(F)cc3)c(=O)[nH]2)CC1	15.0%	-5.0%	1.2%	i	2.82µM*	0.2
CN1/C(=C/C=N/n2cnnc2)C(C)(C)c2ccccc21	0.1%	5.0%	0.2%	i	-10.0%	-4.4
CCOc1ccc(NC(=O)CSc2nnc(C)n2CC)cc1	·	-2.3%	1.1%	i	1.5%	1.6
